CFTR F508del cor: CFTR F508del correction in bronchial cells; CFBE cells, YFP halide quenching; stimulated with forskolin plus potentiator P3; % fluorescence drop versus neutral controls; activity (quench increase), % at 7.58 µM; 350,000 compounds, 0.36% hits; AID 720511;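 active = mean added fluorescence quench of at least 8% versus neutral control, with both replicates also reaching 8%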;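 also: cells transiently co-express mutant CFTR-F508del with the halide-sensitive YFP; corrector assay measuring rescue of mutant channel to the surface after 24 h compound exposure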
Wnt act: Wnt/beta-catenin pathway activation. AID 743398. Wnt/beta-catenin reporter cell assay, activator, plate reader. 300,000 compounds, 1.2% hits. activation, % at 9.35 µM; in the data active = activation above about 30%, passing the limit was not always enough;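 also: 0% = neutral control wells and 100% = positive control wells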
MITF act: activators of MITF-driven TRPM1 promoter activity in SK-MEL-5 cells; SK-MEL-5 TRPM1-promoter luciferase, 24 h; % of positive control, neutral wells = 0; activation, % at 12.5 µM; 300,000 compounds, 0.75% hits;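 active = mean activation of at least 80% with every replicate also reaching 80%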;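 also: 0% = neutral control wells and 100% = parthenolide positive control wells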
HIV Env fusion: HIV envelope-mediated fusion inhibition. HeLa-JRFL Env/CEM21 cell fusion, luciferase. inhibition, % at 12.3 µM. 360,000 compounds, 1.1% hits;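 active = mean replicate inhibition score of at least 50 and every replicate individually at or above 50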;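 also: 0% = plate neutral controls and 100% = maraviroc near 300 nM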
GSIS activator: primary screen for activators of insulin secretion dependent on glucose, INS-1E cells, GLuc reporter luminescence; AID 743287; activation, % at 16.6 µM; 370,000 compounds, 0.61% hits; INS-1E GLuc reporter insulin secretion, 2-3 h;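 active = lowest replicate activation of at least 40%, so every replicate reaches that level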;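 also: 0% = median of neutral control wells and 100% = median of IBMX positive control wells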
An asterisk follows results filed as active; ? = inconclusive; . = no result shown; [ ] = another dose, or the depositor's remark. An excerpt weighted towards active compounds, which were near 2.7% of everything screened.

SMILES	CFTR F508del cor	Wnt act	MITF act	HIV Env fusion	GSIS activator
COc1ccc(OC)c(NC(=O)CN=[N+]=[N-])c1	-1.1	.	.	0.9[16.7 µM]	.
O=C(c1ccc(S(=O)(=O)NCC2CCCO2)cc1)N1CCN(c2ccccc2F)CC1 (stereo not given)	-1.6	-4.6	2.3	2.4	-3.2
CCN1CCN(c2ccc(NC(=O)c3cccc(F)c3)cc2Cl)CC1	-0.9	8.5	127.8*	-4.6	-17.4
Nc1nc(-c2nc3ccccc3[nH]2)cs1	.	56.1*	.	-76.1	18.6
COc1cc(C)c(NC(=O)COc2ccc3c(c2)CCC3)cc1OC	-1.5	2.0	-4.4	?	13.7
Cc1[nH]c2ccc(C(=O)NC3CCCC3)cc2c1C	0.7	14.5	.	-21.5	43.2
O=C(N[C@H]1CC[C@@H](CC(=O)N2CCCCC2)O[C@H]1CO)c1ccc2c(c1)OCO2	4.5	.	.	5.4[16.7 µM]	-5.2
CO[C@H]1CN(C)C(=O)c2cc(NC(C)=O)ccc2OC[C@@H](C)N(C(=O)C2CCCCC2)C[C@@H]1C	0.7	.	.	.	4.1
CC(C)NC(=O)Nc1ccc2c(c1)C(=O)N([C@@H](C)CO)C[C@H](C)[C@@H](CN(C)Cc1ccncc1)OCCCC[C@H](C)O2	2.6	.	.	-43.5[16.7 µM]	-18.4
O=C(Nc1nnc(-c2cccs2)s1)c1cccc(F)c1	-1.2	39.3*	32.5	-14.7	1.8
CCC(=O)OCCNc1cc(Sc2nc3ccccc3[nH]2)c2nonc2c1[N+](=O)[O-]	.	-17.7	-72.5	-73.2	87.6*
CN(C)S(=O)(=O)c1cc(NC(=O)[C@H](Cc2ccccc2)N2C(=O)c3ccccc3C2=O)ccc1Cl	.	31.2*	-5.1	-9.6	-27.9
Cc1ccc2sc(-c3ccc(NC(=O)c4cc(-n5cnnc5)ccc4Cl)cc3)nc2c1	.	.	34.9	-138.5	119.2*
O=C(COc1ccc(-c2nnco2)cc1)Nc1ccc(C(F)(F)F)cc1	-5.6	-2.0	-9.2	55.2*	-10.9
COc1cccc(C(=O)Nc2ccc3c(c2)C(=O)N(C)C[C@@H](OC)[C@@H](C)CN[C@H](C)CO3)c1	-0.4	.	.	8.8[16.7 µM]	8.6
O=C(c1ccc2c3c(cccc13)CC2)C1CCCN(Cc2cccnc2)C1 (stereo not given)	1.1	8.1	9.3	26.6	-14.0
Cc1ccc(-n2c(O)c(C=NCc3ccccn3)c3ccccc3c2=O)cc1	1.4	60.7*	4.6	11.1	1.0
CCC(C)NS(=O)(=O)c1ccc(S(=O)(=O)N2CCCC3(CCCCC3)C2)cc1 (stereo not given)	.	-7.1	-18.5	77.4*	-49.3
CCOC(=O)N1CCN(C(=O)c2oc3ccc(S(=O)(=O)N4CC(C)CC(C)C4)cc3c2C)CC1 (stereo not given)	.	.	.	61.7*	-30.1
COc1ccc(-c2ccc(OC)c([C@H]3[C@H]4C=CC[C@@H](C)[C@@H]4C(=O)N3Cc3ccccc3)c2)cc1C	-4.1	-10.1	3.4	-10.6	-8.6
COc1cccc(CNC(=O)C[C@@H]2C=C[C@H](NS(=O)(=O)c3ccccc3OC)[C@@H](CO)O2)c1	-0.8	.	.	-6.3[16.7 µM]	8.4
CCOc1ccc(Cc2nc(-c3nonc3N)no2)cc1OCC	.	.	1.0	.	22.0
Fc1ccc(-c2nc3c4ccccc4ccn3c2Cc2ccccc2)cc1	-1.5	-1.3	.	-6.1	-1.7
COc1cc2c(cc1OC)-c1cc(NC3CCCCC3)nc(=O)n1CC2	.	.	13.1	.	72.4*
CCCN(C)C[C@@H]1Oc2cc(C#C[C@@H](C)O)ccc2S(=O)(=O)N([C@@H](C)CO)C[C@@H]1C	-0.9	.	.	-12.1[16.7 µM]	-3.3
SMILES	CFTR F508del cor	Wnt act	MITF act	HIV Env fusion	GSIS activator
N#Cc1cc2cc3c(cc2nc1N1CCCCC1)OCCO3	.	32.4*	102.1*	-93.9	.
COCCn1c(SCC(=O)Nc2ccccc2OC)nc2c([nH]c3ccccc32)c1=O	-0.1	-1.1	-22.6	92.3*	24.6
O=C(N/N=C/c1ccc(F)cc1)c1ccccc1	-1.9	33.9*	51.4	-40.0	-3.7
CN(C)CCCNC(=O)C[C@@H]1C=C[C@H](NC(=O)Cc2cccnc2)[C@@H](CO)O1	2.3	.	.	-0.6[16.7 µM]	5.7
CC(C)(C)n1nnnc1C(c1cccc(C#N)c1)N1CCN2CCCC2C1 (stereo not given)	.	15.2	-10.3	-74.5	8.9
CC(=O)N1[C@H](C(=O)Nc2ccccc2)[C@@H](CO)[C@@H]2Cn3c(ccc(C4=CCCC4)c3=O)[C@@H]21	.	.	.	3.7[16.7 µM]	0.9
O=C1CCCN1C(=O)CSc1nnnn1-c1cccc(F)c1	0.0	-4.0	-0.8	-5.0	0.8
C/C(Cc1ccccc1)=N\NC(=O)CNC(=O)c1cccc(Cl)c1	0.0	33.0*	-3.3	-0.7	.
O=C(C[C@@H]1C[C@H]2c3cc(NC(=O)Nc4ccccc4)ccc3O[C@H]2[C@H](CO)O1)NCc1cccnc1	-0.5	.	.	62.8*[16.7 µM]	-10.4
